About 83,000 compounds went through this panel and 20% of them were active in at least one assay; those are over-represented in the sample as a whole.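 Step 1: grow cells in 96-well plates. Step 2: add test compound at a single concentration. Step 3: incubate 48 h. Step 4: record percent growth.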 A number with no mark means an inactive call. Calls of active or inactive are those of the source. How the source made its calls: active means growth percent below 10; inactive means the rest.
These molecules were tested on MOLT-4 leukemia (assay: NCI-60 one-dose screen, 48 h (100 = growth as untreated, 0 = no growth, -100 = all killed)). Conditions: 10 µM.
`O=C(/C=C/c1ccco1)c1nc2ccccc2n1Cc1ccc(Br)cc1` was tested, and the growth was 3.6% (active).
In the case of `O=C(/C=C/c1ccco1)c1nc2ccccc2n1Cc1ccc(F)cc1`, the growth was 6.46% (active).
In the case of `COc1cc2cc(C(=O)N3C[C@@H](CCl)c4c3cc(OC(=O)N3CCN(C)[C@@H]5CSSC[C@@H]53)c3ccccc43)[nH]c2c(OC)c1OC`, the growth was 3.8% (active).
`C#CC[Se]C(=O)c1ccc2n[se]nc2c1` was tested, and the growth was 22.9%.
With `O=C(/C=C/c1ccc(Cl)cc1Cl)c1nc2ccccc2n1Cc1ccc(F)cc1` the growth was 4.16% (active).
With `O=C(/C=C/c1ccc(Cl)cc1)c1nc2ccccc2n1Cc1ccc(Br)cc1` the growth was -0.283% (active).
For `CCOP(=O)(OCC)C(NC(C)=O)C(=O)SCCN` (stereo unspecified), the growth was 105%.
With `COc1cc2cc(C(=O)N3C[C@@H](CCl)c4c3cc(OC(=O)N3CCN(C)[C@@H]5CSSC[C@H]53)c3ccccc43)[nH]c2c(OC)c1OC` the growth was -27.3% (active).
`COc1ccc2cc([C@H](C)C(=O)[Se]CCC#N)ccc2c1` was tested, and the growth was 5.75% (active).
With `CC12OOC(C)(OO1)C2CCC(=O)OCCNc1ccnc2cc(Cl)ccc12` (stereo unspecified) the growth was 26.1%.
Work on `CC(C)N=C([Se])NC(=O)c1cccs1` yielded a growth of 15.4%.
For `Cc1ccc2[nH]c(=S)n(-c3ccc(F)cc3)c(=O)c2c1`, the growth was 106%.
`CCOC(=O)C1=C(Nc2ccccc2)C(=O)OC12C(=O)Nc1ccccc12` (stereo unspecified) showed a growth of 108%.
In the case of `CC12CCC3(CCC(=O)NCCCNc4ccnc5cc(Cl)ccc45)[C@@](C)(OO[C@]3(C)O1)O2`, the growth was 7.04% (active).
`CC[C@]12C=CCN3CC[C@@]4(c5ccc(OC)cc5N(C)[C@H]4[C@@](O)(C(=O)OC)[C@@H]1OC(=O)CCCC[P+](C1CCCCC1)(C1CCCCC1)C1CCCCC1)[C@@H]32` was tested, and the growth was -5.16% (active).
`CC(=O)Oc1ccccc1C(=O)[Se]C(=NC(C)C)NC(C)C` was tested, and the growth was -15.4% (active).
`COCCOCCOCCOc1ccc(-n2cc(CCCN(CCNc3ccnc4cc(Cl)ccc34)C(=O)CCC(=O)O[C@@H]3O[C@@H]4OC5(C)CC[C@H]6[C@H](C)CC[C@@H]([C@H]3C)[C@@]46OO5)nn2)cc1` was tested, and the growth was 7.21% (active).
`C[C@H]1[C@@H](CC(=O)N[C@@H](Cc2coc3ccccc23)B(O)O)O[C@@H]2OC3(C)CC[C@H]4[C@H](C)CC[C@@H]1[C@@]24OO3` was tested, and the growth was 8.41% (active).
With `COP(=O)(CC(F)(F)C(F)(F)F)OC` the growth was 5.72% (active).
`CC12OOC(C)(OO1)C2CCC(=O)NCCNc1ccnc2cc(Cl)ccc12` (stereo unspecified) was tested, and the growth was 98.6%.
With `CC[C@]12C=CCN3CC[C@@]4(c5ccc(OC)cc5N(C)[C@H]4[C@@](O)(C(=O)OC)[C@@H]1OC(=O)CCC[P+](c1ccc(C)cc1)(c1ccc(C)cc1)c1ccc(C)cc1)[C@@H]32` the growth was -45.1% (active).
For `CC(C)N=C([Se])NC(=O)c1ccccc1`, the growth was 2.86% (active).
With `CC[C@]12C=CCN3CC[C@@]4(c5ccc(OC)cc5N(C)[C@H]4[C@@](O)(C(=O)OC)[C@@H]1OC(=O)CCC[P+](C1CCCCC1)(C1CCCCC1)C1CCCCC1)[C@@H]32` the growth was 2.35% (active).
In the case of `CC1=C(COCCOC(=O)c2ccc(S(=O)(=O)F)cc2)C2=C(C)C3(CC3)[C@@](C)(O)C(=O)C2=C1`, the growth was 36%.
For `CC[C@]12C=CCN3CC[C@@]4(c5ccc(OC)cc5N(C)[C@H]4[C@@](O)(C(=O)OC)[C@@H]1OC(=O)CCCC[P+](c1ccc(OC)cc1)(c1ccc(OC)cc1)c1ccc(OC)cc1)[C@@H]32`, the growth was -26.2% (active).
With `CC[C@@]12CC(C(=O)OC)=C3Nc4cc5c(cc4[C@@]34CCN(C[C@H]3O[C@H]31)[C@@H]24)[C@@H]1[C@H](O5)[C@@H](O)[C@@]2(CC)CC(C(=O)OC)=C3Nc4cc(OC)ccc4[C@@]34CCN1[C@@H]24` the growth was -4.22% (active).
In the case of `CCOP(=O)(CC(F)(F)C(F)(F)F)OCC`, the growth was 4% (active).
`CC(=O)Oc1ccccc1C(=O)NC([Se])=NC1CCCCC1` was tested, and the growth was 29.4%.
In the case of `C[C@H]1[C@H](OC(=O)CCC(=O)N(CCCc2cn(-c3ccc(CN4CCOCC4)cc3)nn2)CCNc2ccnc3cc(Cl)ccc23)O[C@@H]2OC3(C)CC[C@H]4[C@H](C)CC[C@@H]1[C@@]24OO3`, the growth was -4.26% (active).
`O=C(/C=C/c1ccc(Cl)cc1)c1nc2ccccc2n1Cc1ccc(F)cc1` was tested, and the growth was -0.463% (active).
For `O=C(NC([Se])=NC1CCCCC1)c1ccc2c(c1)OCO2`, the growth was 55.6%.
`C[C@H]1[C@H](OC(=O)CCC(=O)N(CCCc2cn(-c3ccc(C#N)cc3)nn2)CCNc2ccnc3cc(Cl)ccc23)O[C@@H]2OC3(C)CC[C@H]4[C@H](C)CC[C@@H]1[C@@]24OO3` was tested, and the growth was 4.41% (active).
With `C[C@H]1[C@@H](Oc2ccc(-c3cn(-c4ccnc5cc(Cl)ccc45)nn3)cc2)O[C@@H]2OC3(C)CC[C@H]4[C@H](C)CC[C@@H]1[C@@]24OO3` the growth was 17.5%.
`COc1ccc(/C=C/C(=O)c2nc3ccccc3n2Cc2ccc(Br)cc2)cc1` was tested, and the growth was 20.7%.
Molecule `COC(=O)CCn1c(-c2ccc(-n3cc(-c4ccc(O[C@H]5O[C@@H]6OC7(C)CC[C@H]8[C@H](C)CC[C@@H]([C@H]5C)[C@@]68OO7)cc4)nn3)cc2)nc2ccccc21` has a growth of 11%.
For `C[C@H]1[C@H](OC(=O)CCC(=O)N(CCCc2cn(-c3ccc([N+](=O)[O-])cc3)nn2)CCNc2ccnc3cc(Cl)ccc23)O[C@@H]2OC3(C)CC[C@H]4[C@H](C)CC[C@@H]1[C@@]24OO3`, the growth was 2.71% (active).
